VDR inh – Inhibitors of the vitamin D receptor (VDR): qHTS; AID 504847, 2011; VDR-SRC2-3 peptide fluorescence polarization, 2 h; Vitamin D3 receptor (Homo sapiens), P11473; Potency, µM, for the others: max response, negative = inhibition, hits mostly inhibitors; 400,000 compounds, 0.93% hits; note: potency is the fitted concentration of half-maximal effect
Target sequence (P11473 whole entry, looked up): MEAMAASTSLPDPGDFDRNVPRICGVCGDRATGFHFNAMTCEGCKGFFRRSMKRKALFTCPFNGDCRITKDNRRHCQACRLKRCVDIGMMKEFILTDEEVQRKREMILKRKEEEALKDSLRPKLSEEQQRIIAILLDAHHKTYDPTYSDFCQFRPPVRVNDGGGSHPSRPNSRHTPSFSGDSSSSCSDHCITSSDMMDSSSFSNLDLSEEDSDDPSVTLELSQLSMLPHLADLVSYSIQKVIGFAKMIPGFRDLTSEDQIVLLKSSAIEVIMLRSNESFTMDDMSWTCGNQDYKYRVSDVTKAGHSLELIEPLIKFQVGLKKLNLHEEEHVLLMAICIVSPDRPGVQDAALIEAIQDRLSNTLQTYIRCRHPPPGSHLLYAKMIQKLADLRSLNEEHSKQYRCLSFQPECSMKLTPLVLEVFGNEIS
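Reagent solutions, kept cold and dark, are dispensed first; compounds are then pinned in at 23 nl, plates briefly spun, and incubated 2 h at ambient temperature. Inhibition of VDR–SRC2-3 peptide binding is read by fluorescence polarization.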
MmCpn inh – Inhibitors of TCP-1 ring complex (TRiC) of Methanococcus maripaludis (MmCpn): qHTS; Chaperonin Mm-Cpn (Methanococcus maripaludis); purified Mm-Cpn ATPase, ADP Transcreener TR-FRET; Potency, µM (titrated, usually from 76.9 µM), for inactives: at the top dose activity, negative = inhibition, usual class: inhibitors; 330,000 compounds, 0.031% hits; AID 504842, 2011; note: potency is the fitted concentration of half-maximal effect; nearly all actives have a fitted effect of over 80% in size
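ATPase read-out: TR-FRET ADP immunoassay (anti-ADP Eu cryptate vs ADP-d2), ex 320 nm, em 590/665 nm; signal drops as ADP forms. Enzyme 25 nM, ATP 10 uM, 30 min at 37°C after 10 min compound preincubation.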
CCT chaperon mod – High-Throughput Screening for Modulators of Cytosolic Chaperonin Activity | AID 651819, 2012 | activity change, % (test concentration not listed), hits read low | purified chaperonin ATPase assay, HTRF ADP detection, 30 min | 360,000 compounds, 0.3% hits; in the data active = activity change below about -30%
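First, chaperonin was dispensed at 40 nM or 20 nM final depending on batch activity. Next, compounds were pinned at 76 uM and ATP added at 10 uM. After 30 min at 37 °C, ADP detection reagents ran 30 min at ambient temperature.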
PLK1 PBD inh – qHTS for Inhibitors of PLK1-PDB (polo-like kinase 1 - polo-box domain): Primary Screen; Serine/threonine-protein kinase PLK1 (Homo sapiens), P53350; Plk1 PBD binding of FITC phosphopeptide, fluorescence polarization; Potency, µM, inactives show max response, negative = inhibition, actives largely listed as inhibitors; 360,000 compounds, 2.8% hits; note: potency is the fitted concentration of half-maximal effect; series mostly up to about 57 µM; nearly all actives have a fitted effect of over 65% in size
G9a inh – qHTS Assay for Inhibitors of Histone Lysine Methyltransferase G9a; Histone-lysine N-methyltransferase EHMT2 (Homo sapiens), Q96KQ7; G9a H3K9 monomethylation, AlphaScreen, 2 h; Potency, µM (highest dose often 102 µM), for the others: at the highest dose activity, negative = inhibition, hits mostly inhibitors; 350,000 compounds, 8.8% hits; note: potency is the fitted concentration of half-maximal effect; nearly all actives have a fitted effect of over 75% in size
Target sequence (Q96KQ7 913-1193 limits assumed): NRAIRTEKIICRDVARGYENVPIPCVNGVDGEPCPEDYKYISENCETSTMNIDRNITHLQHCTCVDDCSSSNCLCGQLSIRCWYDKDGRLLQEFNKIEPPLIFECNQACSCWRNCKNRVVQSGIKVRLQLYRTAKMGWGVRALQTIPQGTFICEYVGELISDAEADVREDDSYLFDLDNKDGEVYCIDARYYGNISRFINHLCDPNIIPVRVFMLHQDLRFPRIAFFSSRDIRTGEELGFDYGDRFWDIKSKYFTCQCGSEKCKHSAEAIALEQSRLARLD
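Step 1: enzyme (final 20 nM) with compound, 15 min RT. Step 2: substrate peptide 500 nM and SAM 20 uM, 2 h RT. Step 3: anti-H3K9me1 antibody and AlphaScreen beads, 10 min, then plate read.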
Sfp PPTase inh – qHTS Assay for Inhibitors of Bacillus subtilis Sfp phosphopantetheinyl transferase (PPTase); 4'-phosphopantetheinyl transferase ffp (Bacillus subtilis), Q9F4F7; Biochemical Sfp PPTase activity, qHTS; Potency, µM, for inactives: largest response in the series, negative = inhibition, most hits filed as inhibitors; 310,000 compounds, 3.5% hits; AID 1490, 2009;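 note: the enzyme is Sfp with the accession as filed and its product quenches rhodamine fluorescence; potency is the fitted concentration of half-maximal effect; 0% = enzyme reaction without inhibitor and -100% = no enzyme wells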
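After 15 min at room temperature with compound, 15 nM Sfp received 5 uM rhodamine-CoA plus 12.5 uM BHQ-2-ybbR (50 mM Hepes pH 7.6, 10 mM MgCl2). Rate came from the fluorescence difference over 30 min, ex 525/em 598 nm.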
* hit, by the source's call; ? = inconclusive; nt = no result given; ! = a repeat was not active; [ ] = another dose, or the depositor's remark. In the library only some 10% were active in any assay of this set; here they are far more common. Unless noted, calls come from the whole dose curve; as a rule, active = well fitted curve in the direction sought with a large enough effect; inconclusive = small, poorly fitted or top-dose-only effect, or another doubt; inactive = no such curve, though single readings can be large; an effect the other way counts as inactive or inconclusive. Unless noted, % is set by controls: 0 for no effect and ±100 for the full control effect.

SMILES	VDR inh	MmCpn inh	CCT chaperon mod	PLK1 PBD inh	G9a inh	Sfp PPTase inh
O=C(Nc1cc(Cl)ccc1Cl)Nn1cnnc1	6%	1%	-1	1%	-21%	2%
COc1ccccc1NNC(=O)c1cccnc1Oc1ccccc1	1%	1%	0	-4%	7.1µM*	?
CSc1ncc(Cl)c(C(=O)Nc2c(C(=O)c3ccc(C)c(F)c3)oc3ccccc23)n1	-4%	nt	nt	nt	1%[59 µM]	nt
COCCNC(=O)C1(CC(C)C)C=CCN1C(=O)c1ccccc1 (stereo not drawn)	nt	nt	nt	nt	nt	10%
CC(C)(C)c1ccc(-c2n[nH]c(=S)n2Cc2ccccc2)cc1	18%	-7%	0	-1%	-39%	13%
CCC(=O)N(Cc1cc(=O)[nH]c2ccccc12)c1cccc(C)c1	-4%	-21%	-2	-1%	10µM*	?
OCCNCCOc1ccccc1F	19%	1%	-1	-1%	-1%[59 µM]	17%
O=C(CSc1nc(-c2ccccc2)no1)N1CCN(c2ccc(F)cc2)CC1	15%	nt	nt	nt	-3%[59 µM]	nt
CCN1CCOC(=O)C1CC(=O)Nc1cc(Cl)ccc1OC (stereo not drawn)	-22%	nt	nt	nt	7.9µM*	nt
CCOC(=O)c1ccc(NC(=O)c2c(C)oc3nc(C)nc(N4CCCC4)c23)cc1	12%	nt	nt	nt	-3%[59 µM]	nt
CCOCCCNC(=O)CN1CCN(c2ccc(F)cc2)CC1	10%	1%	1	-5%	11µM*	?
CC(=O)N1CCc2c(sc3c2c(=O)n(Cc2ccccc2)c(=O)n3Cc2ccccc2Cl)C1	2%	nt	nt	nt	?	nt
CCOc1ccc(OCC)c(NC(=O)C2CCN(S(=O)(=O)c3c(C)[nH]c(=O)[nH]c3=O)CC2)c1	-24%	1%	1	17µM*	-20%	7%
CNC(=O)C1CCC(Cn2c(=O)c3sccc3n(Cc3ccccc3)c2=O)CC1 (stereo not drawn)	1%	nt	nt	nt	2%[59 µM]	nt
COc1ccccc1/C=C/C(=O)NCC(=O)N/N=C/c1ccc(C)o1	3%	1%	-4	6%	45µM*	-30%
CCc1ccc(C(=O)NNc2cc(Cl)ccc2Cl)cc1	-17%	1%	0	-8%	-3%	-5%
CCCN(C(=O)CCc1nc(-c2ccccc2F)no1)c1ccc(CC)cc1	-7%	nt	nt	nt	78%[59 µM]	nt
Cc1ccc(CNC(=O)CS(=O)Cc2nc(-c3cccs3)oc2C)cc1 (stereo not drawn)	?	0%	0	?	50µM*	8%
CCn1c(=O)c2c(n3c(=S)[nH]nc13)-c1ccccc1CC21CCCCC1	-16%	-1%	-1	?	1.6µM*	18µM*
COc1ccc(CN2CCC(Cc3ccccc3)CC2)cc1OC	?	-11%	1	-4%	50µM*	-2%
O=C1Nc2ccc(S(=O)(=O)N(CCO)CCO)c3cccc1c23	-30%	-4%	-7	21µM*	5%	15%
Cc1ccc(-c2noc(CCC(=O)Nc3ccc(F)cc3Cl)n2)cc1	-26%	nt	nt	nt	-10%[59 µM]	nt
COc1cc2c(=O)c(C(=O)c3ccc(F)cc3)cn(Cc3cccc(F)c3)c2cc1OC	-8%	nt	nt	nt	9%[59 µM]	nt
Cc1nc2ccn(Cc3cccs3)c(=O)c2cc1C(=O)NCc1ccc(Br)cc1	-1%	nt	nt	nt	12%[59 µM]	nt
O=C(O)c1cccnc1SC1CC(=O)N(c2ccc(OC(F)F)cc2)C1=O (stereo not drawn)	-17%	0%	-4	-19%	45µM*	4%
SMILES	VDR inh	MmCpn inh	CCT chaperon mod	PLK1 PBD inh	G9a inh	Sfp PPTase inh
Cc1cccc(NC(=O)c2sc3nc(N)c(C#N)cc3c2N)c1	-7%	-10%	1	-16%	10µM*	-12%
CCOc1ccc(OCC)c(NC(=O)C(NS(=O)(=O)c2ccc(Br)s2)c2ccccc2)c1 (stereo not drawn)	7%	nt	nt	nt	-7%[59 µM]	nt
CSCC[C@H](NS(=O)(=O)c1ccc(C(C)=O)cc1)c1nnc2ccccn12	15%	-3%	-2	-17%	45µM*	5%
COc1ccc(-n2c(CN3CCOCC3)nc3ccc([N+](=O)[O-])cc3c2=O)c(OC)c1	-15%	1%	-1	-8%	45µM*	?
CC(/C=N/n1c(-c2ccc(C)cc2)n[nH]c1=S)=C\c1ccco1	?	2%	1	?	1.3µM*	50µM*
COc1ccc(NC(=O)CN(C)CC(=O)NC2CCC(C)CC2)cc1 (stereo not drawn)	-7%	-2%	1	-1%	-42%[12.7 µM]	nt
c1ccc(C2Oc3ccccc3C3CC(c4cccs4)=NN32)cc1 (stereo not drawn)	5%	-6%	1	-1%	-48%[59 µM]	-3%
S=C1NCN(Cc2cccnc2)CN1	2%	1%	2	0%	-2%	5%
N#Cc1nc(COc2ccccc2)oc1N1CCN(Cc2ccccc2)CC1	-13%	-2%	3	30µM*	?	12%
CC(C)c1ccc(NC(=O)C2CCN(S(=O)(=O)c3cccc4nonc34)CC2)cc1	-1%	nt	nt	nt	-4%[59 µM]	nt
O=C1NC(=S)S/C1=C/c1ccc(N2CCOCC2)o1	?	-2%	-11	57%	4.5µM*	?
CCN(CC)S(=O)(=O)c1ccc2c(c1)NC(=O)C1CCCN21 (stereo not drawn)	4%	-2%	0	-12%	-7%	-1%
Cc1ccc(Cl)cc1N(C)C(=O)c1sc2nc3n(c(=O)c2c1C)CCCC3	-8%	nt	nt	nt	13µM*	nt
CC1(C(=O)NC(=S)N(CCC#N)c2ccccc2)CC1(Cl)Cl (stereo not drawn)	2%	1%	-1	-16%	28µM*	-2%
O=C(NNC1CC(=O)N(c2ccc(Br)cc2)C1=O)c1cccs1 (stereo not drawn)	-6%	1%	1	-31%	14%[12.7 µM]	12%
COc1ccccc1N1CCNC(C)C1=O (stereo not drawn)	79µM*	-2%	0	8.4µM*	-5%[0.501 µM]	1%
COc1ccc(OC)c(NC(=O)C(CC(=O)O)NCc2ccco2)c1 (stereo not drawn)	12%	1%	1	-11%	?	-24%
CC(NC(=O)c1nn(C)c2c1CSc1ccccc1-2)c1ccccc1 (stereo not drawn)	12%	nt	nt	nt	?	nt
Oc1ccc(-c2nc(-c3ccc(F)cc3)c(-c3ccncc3)[nH]2)cc1	-15%	1%	2	-3%	13µM*!	-25%
O=C(Cn1ncc2c([nH]c3ccccc32)c1=O)Nc1cccc(C(F)(F)F)c1	11%	nt	nt	nt	-4%[59 µM]	nt
